These results are taken from PubChem BioAssay (EPA / NIEHS).

The structures appear in SMILES notation. Several values for one entry are separate records, joined by “and”; a condition that tells them apart may be missing. Equal values may be shown once. Records with an inconclusive call do not appear. The source holds several records for some structures; these can differ, active in one and inactive in another. Activity calls are given as the source filed them. How the source made its calls: active means hit-call score of the fitted dose curve at least 0.9, where 1 is the maximum; inconclusive means response in the unintended direction; inactive means score below 0.9.

Chain of Cellular tumor antigen p53 (Homo sapiens) (P04637 whole entry, looked up, the tested form may be a part): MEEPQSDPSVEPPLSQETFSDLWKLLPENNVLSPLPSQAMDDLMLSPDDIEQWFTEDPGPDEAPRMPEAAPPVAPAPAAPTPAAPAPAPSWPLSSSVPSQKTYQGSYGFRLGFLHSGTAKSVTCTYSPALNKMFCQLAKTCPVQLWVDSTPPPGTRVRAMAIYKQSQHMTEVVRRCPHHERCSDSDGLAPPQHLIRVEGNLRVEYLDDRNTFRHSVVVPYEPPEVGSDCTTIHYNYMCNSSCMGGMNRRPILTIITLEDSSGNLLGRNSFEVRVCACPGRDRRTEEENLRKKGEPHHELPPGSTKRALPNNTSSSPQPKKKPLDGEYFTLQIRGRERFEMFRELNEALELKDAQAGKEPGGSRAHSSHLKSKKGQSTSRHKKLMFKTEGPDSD

This assay has as its target Cellular tumor antigen p53 (Homo sapiens) (UniProt P04637). Description: TOX21_p53_BLA_p2_ratio: Tox21 HCT-116 p53 Agonism Beta-lactamase Assay, Ratio, Phase 2 (AID 2283592). An excerpt: TOX21_p53_BLA_p2 is a cell-based, single-readout assay that uses HCT116, a human intestinal cell line, […] in a 1536-well plate.TOX21_p53_BLA_p2_ratio is an assay readout measuring reporter gene via receptor activity and designed using inducible reporter (beta lactamase induction) detected with GAL4 b-lactamase reporter gene. The signal is derived from the ratio of cleaved (ch2) to uncleaved (ch1) reporter gene substrate used as the measure of target activity.Data from the assay component TOX21_p53_BLA_p2_ratio was analyzed into 1 assay endpoint. This assay endpoint, TOX21_p53_BLA_p2_ratio, was analyzed in the positive analysis fitting direction relative to DMSO as the negative control and baseline of activity. Using a type of inducible reporter, gain-of-signal activity can be used to understand changes in the reporter gene as they relate to the gene TP53. Furthermore, this assay endpoint can be referred to as a primary readout, because this assay has produced multiple assay endpoints and this ratio serves a reporter gene function to understand target activity. To generalize the intended target to other relatable targets, this assay endpoint is annotated to the DNA binding intended target family, where the subfamily is tumor suppressor.
Thawing Method: Place 14 mL of pre-warmed thaw medium into a 15 mL of conical tub. Remove the vial of cells to be thawed from liquid nitrogen and thaw rapidly by placing at 37C in a water bath with gentle agitation for 1-2 minutes. Decontaminate the vial by wiping with 70% ethanol before opening in a biological safety cabinet. Transfer the vial contents drop-wise into 14 mL of thaw medium in a sterile 15-mL conical tub. Centrifuge cells at 900 rpm for 4 minutes and resuspend in thaw medium. Transfer contents to the T75 tissue culture flask containing Thaw Medium and place flask in a humidified 37C/5% CO2 incubator. Switch to growth medium at first passage.Propagation Method: Aspirate medium, rinse once in DPBS, add 0.25% Trypsin/EDTA and swirl to coat the cell evenly. Add an equal volume of Growth Medium to inactivate Trypsin after 2-3 minutes incubation at 37C. Centrifuge cells at 900 rpm for 4 minutes and resuspend in growth medium. Cell should be passage or fed at least twice a week.Assay Protocol: Harvest cells from culture in growth medium and resuspend in assay medium. 2.2 Dispense 4000 cells/5 uL/well into 1536-well black/clear bottom plates using a Multidrop dispenser. After the cells were incubated at 37C for 5 hours, 23 nL of compounds dissolved in DMSO were transferred to the assay plate by a PinTool resulting in a 217-fold dilution. Incubate the plates for 16 hours at 37C, 5% CO2. Add 1 uL of 6X LiveBLAzer FRET B/G (CCF4-AM) Substrate Mixture to each well using a BioRAPTR dispenser and incubate the plates at room temperature for 2 hours. Measure fluorescence intensity at 460 and 530 nm emission and 405 nm excitation by an Envision detector. Data is expressed as the ratio of 460nm/530nm emissions. Add 4 uL of Cell-titer Glo to each well using BioRAPTR and incubate the plates at room temperature for 2 hours. Measure fluorescence intensity by a VewLux plate reader.
On to `O=C(c1ccccc1)c1ccccc1`, for which the result was inactive.

With `CCCCCCCCCCCCCC[n+]1ccccc1`, the half-maximal activity concentration (AC50) (as a rule, the midpoint of the concentration-response curve, whichever way the signal moves) was 4.85 µM (active). `Cc1ccc(C(=O)c2ccccc2)cc1`: the outcome was inactive. Same read-out and setting: then `CCCCc1oc2ccccc2c1C(=O)c1cc(I)c(OCCN(CC)CC)c(I)c1`, with “inactive”; and `O=C1OC(=O)c2cc(-c3ccc4c(c3)C(=O)OC4=O)ccc21`, with “inactive”.

Regarding `CCCCCCCCCCCCCCCCCC[N+](C)(C)Cc1ccccc1`, the concentration at half-maximal activity (AC50) is 74.3 µM (active). With `O=C(CCCN1CCC(O)(c2ccc(Cl)cc2)CC1)c1ccc(F)cc1`, the result was inactive.

With `CCCCCCOC(=O)c1ccc(O)cc1`, the outcome was inactive and the AC50 is 67.3 µM (active). For `O=C(Nc1cccc([N+](=O)[O-])c1)c1cc2ccccc2cc1O`, the AC50 was 1.17 µM (active). With `O=C1OC2(c3ccccc31)c1cc(I)c(O)c(I)c1Oc1c2cc(I)c(O)c1I`, the AC50 is 78.6 µM (active) and the result was inactive. `Cc1ccc(C)c(S(=O)(=O)O)c1`: the result was inactive. As for `CCC(=O)C=Cc1ccc(OC)cc1`, the result was inactive. On the same count and under the same terms, then `O=C(NO)c1ccccc1`, with “inactive”; and `O=c1cc(-c2ccccc2)oc2ccc3ccccc3c12`, with “inactive”; and `COCN(COC)c1nc(N(COC)COC)nc(N(COC)COC)n1`, with “inactive”. On the same count and under the same terms, then `CCCCCCc1ccc(N)cc1`, with “inactive”. `NC(=NCCCCCCN=C(N)/N=C(\N)Nc1ccc(Cl)cc1)/N=C(\N)Nc1ccc(Cl)cc1`: the outcome was inactive and the half-maximal activity concentration (AC50) was 59.8 µM (active) [middle of 4 runs]. As for `Oc1ccc(Cc2ccccc2O)cc1`, the result was inactive.

Consider `Nc1cc(Cl)c(-c2cc(Cl)c(N)cc2Cl)cc1Cl`, for which the AC50 is 69 µM (active) and 81.7 µM (active). For `CC1=CC(=O)c2ccccc2C1=O`, the result was inactive. With `Cc1ccccc1C(OCCN(C)C)c1ccccc1` (stereo not given), the outcome was inactive.

As for `NS(=O)(=O)O`, the result was inactive.

`CCCCCCCCCCCC(=O)NCCCN(C)C`: the AC50 was 87.1 µM (active). For the molecule `CCC(=O)O`, the result was inactive. Regarding `Clc1ccc(Nc2nnc(Cc3ccncc3)c3ccccc23)cc1`, the result was inactive. As for `CC(C)(C)c1ccc(CCC=O)cc1`, the result was inactive. Consider `CCCCCCCCCCCCOC(=O)c1cc(O)c(O)c(O)c1`, for which the AC50 was 24.7 µM (active) and 32.4 µM (active). Turning to `OCC1CCC(CO)CC1` (stereo not given), the outcome was inactive. As for `CC=O`, the concentration at half-maximal activity (AC50) was 3.17 µM (active). Consider `Cc1cc(=O)oc2cc(O)ccc12`, for which the result was inactive.

On to `Nc1ccc(O)c(C(=O)O)c1`, for which the outcome was inactive. Same read-out and setting: then `Cc1cc(C(C)(C)C)c(O)c(C(C)(C)C)c1`, with “inactive”; and `C[C@]12CC[C@@H]3c4ccc(O)cc4CC[C@H]3[C@@H]1C[C@@H](O)[C@@H]2O`, with “inactive”. Regarding `NCc1cccc(CN)c1`, the outcome was inactive. As for `CC(C)(O)C(=O)c1ccccc1`, the result was inactive. Consider `CCCCCCCCCCCC[N+](C)(C)CCCCCCCCCCCC`, for which the AC50 is 41.4 µM (active).

In the case of `CC(C)(C)C1CCCCC1O` (stereo not given), the outcome was inactive.
